Measurements: the supplement of paper PMC11732987, “Enantioselective OTUD7B fragment discovery through chemoproteomics screening and high-throughput optimisation” (Communications Chemistry, 2025)

What was measured:
Experiment in all cases: log2 ratio of Biotin-Ahx-Ub-VS probe labelling (fragment/DMSO); higher = less target engagement (more negative = stronger competition), active = hit call of the paper (q ≤ 0.05, log2 ratio ≤ -1)
Conditions in all cases: compound concentration: 200 uM; treatment time: 3 h
OTUD6B = target: T1, OTUD6B (UniProt Q8N6M0)
T1 sequence (whole entry): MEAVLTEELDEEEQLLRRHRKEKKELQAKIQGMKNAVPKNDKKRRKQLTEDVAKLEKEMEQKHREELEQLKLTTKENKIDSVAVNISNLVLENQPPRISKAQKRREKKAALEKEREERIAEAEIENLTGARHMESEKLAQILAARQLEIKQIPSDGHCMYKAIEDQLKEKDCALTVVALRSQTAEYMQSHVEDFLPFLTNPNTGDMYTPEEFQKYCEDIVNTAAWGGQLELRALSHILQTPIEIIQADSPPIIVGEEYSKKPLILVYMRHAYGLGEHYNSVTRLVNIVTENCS
In short: (§1)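 Global-median-normalised Spectronaut label-free quantities were compared by unpaired t-test, and values are average log2 ratios of fragment over vehicle. Only proteins with ≥2 unique peptides were used. HEK293T lysate (495 µg per sample) was treated in triplicate with fragment at 200 µM or vehicle for 3 h and then with Biotin-Ahx-Ub-VS at 0.5 µM final for 1 h. Labelled DUBs were then NeutrAvidin-enriched, digested with LysC and trypsin, and run by diaPASEF LC-MS/MS.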

OTUD7B = target: T2, OTUD7B (UniProt Q6GQQ9)
T2 sequence (whole entry): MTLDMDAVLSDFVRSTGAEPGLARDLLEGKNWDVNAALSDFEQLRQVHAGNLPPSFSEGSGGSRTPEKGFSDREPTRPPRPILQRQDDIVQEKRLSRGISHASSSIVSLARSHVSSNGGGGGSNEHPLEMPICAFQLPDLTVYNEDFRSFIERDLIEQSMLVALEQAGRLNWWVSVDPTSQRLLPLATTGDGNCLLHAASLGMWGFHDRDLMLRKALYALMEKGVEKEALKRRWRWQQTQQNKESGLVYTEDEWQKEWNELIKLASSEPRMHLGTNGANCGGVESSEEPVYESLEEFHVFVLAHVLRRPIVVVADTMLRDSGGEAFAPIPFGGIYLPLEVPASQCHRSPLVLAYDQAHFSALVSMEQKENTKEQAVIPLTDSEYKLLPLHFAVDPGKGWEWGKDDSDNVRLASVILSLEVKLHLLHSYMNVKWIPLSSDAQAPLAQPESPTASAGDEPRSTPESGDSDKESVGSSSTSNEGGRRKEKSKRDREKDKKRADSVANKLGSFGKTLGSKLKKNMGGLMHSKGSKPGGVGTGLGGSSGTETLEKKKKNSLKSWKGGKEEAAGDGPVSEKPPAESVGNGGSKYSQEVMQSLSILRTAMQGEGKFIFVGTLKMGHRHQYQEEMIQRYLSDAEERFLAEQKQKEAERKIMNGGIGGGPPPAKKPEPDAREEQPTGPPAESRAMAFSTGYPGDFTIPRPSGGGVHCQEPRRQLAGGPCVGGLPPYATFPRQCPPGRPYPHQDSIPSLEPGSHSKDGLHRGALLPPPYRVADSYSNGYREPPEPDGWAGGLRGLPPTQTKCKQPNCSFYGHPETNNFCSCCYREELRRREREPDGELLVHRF
In short: as §1

PRPF8 = PRPF8 (UniProt Q6P2Q9)
In short: as §1

PSMD7 = target: T3, PSMD7 (UniProt P51665)
T3 sequence (whole entry): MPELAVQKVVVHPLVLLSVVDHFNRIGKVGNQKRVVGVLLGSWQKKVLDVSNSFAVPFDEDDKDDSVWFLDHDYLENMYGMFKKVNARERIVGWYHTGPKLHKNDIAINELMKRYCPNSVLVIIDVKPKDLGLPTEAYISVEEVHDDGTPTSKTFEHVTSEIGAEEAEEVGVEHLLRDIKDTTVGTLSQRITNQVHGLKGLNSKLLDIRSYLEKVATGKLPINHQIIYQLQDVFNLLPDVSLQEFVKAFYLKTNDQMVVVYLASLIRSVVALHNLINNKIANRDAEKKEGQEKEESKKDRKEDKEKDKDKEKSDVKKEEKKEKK
In short: as §1

UCHL1 = UCHL1 (UniProt P09936)
In short: as §1

UCHL3 = target: T4, UCHL3 (UniProt P15374)
T4 sequence (whole entry): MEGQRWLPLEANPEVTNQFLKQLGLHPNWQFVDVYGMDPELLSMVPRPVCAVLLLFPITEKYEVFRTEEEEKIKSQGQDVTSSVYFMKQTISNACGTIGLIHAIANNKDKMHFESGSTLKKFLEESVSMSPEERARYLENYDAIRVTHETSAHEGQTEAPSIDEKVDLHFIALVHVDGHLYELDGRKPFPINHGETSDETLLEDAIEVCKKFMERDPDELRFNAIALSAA
In short: as §1

UCHL5 = target: T5, UCHL5 (UniProt Q9Y5K5)
T5 sequence (whole entry): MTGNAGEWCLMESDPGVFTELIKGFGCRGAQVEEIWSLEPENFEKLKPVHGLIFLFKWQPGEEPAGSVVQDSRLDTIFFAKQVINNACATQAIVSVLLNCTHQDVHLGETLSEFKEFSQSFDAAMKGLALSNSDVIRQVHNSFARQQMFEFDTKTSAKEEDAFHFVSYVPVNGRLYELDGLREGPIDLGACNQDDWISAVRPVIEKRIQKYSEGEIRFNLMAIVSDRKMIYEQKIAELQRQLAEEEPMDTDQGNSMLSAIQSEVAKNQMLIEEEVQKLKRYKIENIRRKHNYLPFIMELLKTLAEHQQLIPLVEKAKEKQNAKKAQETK
In short: as §1

USP10 = USP10 (UniProt Q14694)
In short: as §1

USP15 = target: T6, USP15 (UniProt Q9Y4E8)
T6 sequence (whole entry): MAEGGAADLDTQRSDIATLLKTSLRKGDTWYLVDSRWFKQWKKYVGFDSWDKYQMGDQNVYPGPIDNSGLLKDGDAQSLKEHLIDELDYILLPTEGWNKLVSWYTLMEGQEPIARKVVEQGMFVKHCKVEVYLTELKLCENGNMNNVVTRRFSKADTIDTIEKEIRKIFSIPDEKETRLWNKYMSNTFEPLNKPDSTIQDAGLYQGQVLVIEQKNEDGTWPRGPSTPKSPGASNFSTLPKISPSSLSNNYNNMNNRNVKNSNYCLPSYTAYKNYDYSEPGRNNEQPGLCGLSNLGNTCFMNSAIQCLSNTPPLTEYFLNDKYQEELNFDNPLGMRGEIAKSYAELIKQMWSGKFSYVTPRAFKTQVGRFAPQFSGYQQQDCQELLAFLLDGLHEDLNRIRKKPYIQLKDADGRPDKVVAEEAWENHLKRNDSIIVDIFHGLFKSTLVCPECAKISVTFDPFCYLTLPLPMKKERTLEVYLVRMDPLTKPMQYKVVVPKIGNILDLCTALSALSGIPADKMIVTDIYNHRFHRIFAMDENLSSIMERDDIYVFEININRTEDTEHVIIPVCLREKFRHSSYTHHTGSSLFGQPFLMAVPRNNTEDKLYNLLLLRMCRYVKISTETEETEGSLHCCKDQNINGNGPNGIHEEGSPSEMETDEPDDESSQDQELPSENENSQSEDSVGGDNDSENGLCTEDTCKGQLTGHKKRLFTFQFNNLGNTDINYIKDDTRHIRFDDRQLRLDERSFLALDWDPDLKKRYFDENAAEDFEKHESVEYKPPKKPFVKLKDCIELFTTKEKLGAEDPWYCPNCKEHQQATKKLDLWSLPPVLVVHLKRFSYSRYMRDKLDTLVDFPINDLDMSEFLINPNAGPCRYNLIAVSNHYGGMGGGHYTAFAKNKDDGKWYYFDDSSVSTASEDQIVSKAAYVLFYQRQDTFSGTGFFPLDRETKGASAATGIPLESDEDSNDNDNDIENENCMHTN
In short: as §1

USP16 = USP16 (UniProt Q9Y5T5)
In short: as §1

Measured: log2 ratio of Biotin-Ahx-Ub-VS probe labelling

Sequence of USP16 (Q9Y5T5 whole entry, looked up): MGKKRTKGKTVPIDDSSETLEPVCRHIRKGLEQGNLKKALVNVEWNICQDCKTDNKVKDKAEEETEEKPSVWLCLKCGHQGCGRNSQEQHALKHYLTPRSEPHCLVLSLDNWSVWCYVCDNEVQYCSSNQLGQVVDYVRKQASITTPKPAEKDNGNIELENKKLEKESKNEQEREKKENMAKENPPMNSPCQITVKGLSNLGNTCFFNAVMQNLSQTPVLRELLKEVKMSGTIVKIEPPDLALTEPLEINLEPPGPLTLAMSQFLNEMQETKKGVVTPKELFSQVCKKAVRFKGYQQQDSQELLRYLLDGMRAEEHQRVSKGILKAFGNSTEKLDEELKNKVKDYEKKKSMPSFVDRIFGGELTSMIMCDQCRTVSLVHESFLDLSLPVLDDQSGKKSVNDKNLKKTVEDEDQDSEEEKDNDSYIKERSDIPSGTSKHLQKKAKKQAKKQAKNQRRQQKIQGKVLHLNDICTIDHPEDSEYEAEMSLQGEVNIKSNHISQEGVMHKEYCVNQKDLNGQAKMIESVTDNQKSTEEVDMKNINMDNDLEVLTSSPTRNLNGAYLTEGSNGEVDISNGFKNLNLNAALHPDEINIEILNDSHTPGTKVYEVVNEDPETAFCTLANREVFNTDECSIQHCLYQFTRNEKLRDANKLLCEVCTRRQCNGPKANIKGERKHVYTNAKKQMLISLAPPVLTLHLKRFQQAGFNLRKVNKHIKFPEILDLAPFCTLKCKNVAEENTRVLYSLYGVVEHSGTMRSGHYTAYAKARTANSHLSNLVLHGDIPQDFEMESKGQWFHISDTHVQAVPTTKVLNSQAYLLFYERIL
Sequence of UCHL1 (P09936 whole entry, looked up): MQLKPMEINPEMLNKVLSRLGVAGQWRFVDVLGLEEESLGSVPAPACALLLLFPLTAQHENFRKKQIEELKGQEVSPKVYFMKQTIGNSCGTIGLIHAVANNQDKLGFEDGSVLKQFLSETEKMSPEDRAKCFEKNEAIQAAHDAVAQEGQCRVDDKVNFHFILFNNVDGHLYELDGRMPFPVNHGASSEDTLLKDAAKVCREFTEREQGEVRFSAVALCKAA
Sequence of USP10 (Q14694 whole entry): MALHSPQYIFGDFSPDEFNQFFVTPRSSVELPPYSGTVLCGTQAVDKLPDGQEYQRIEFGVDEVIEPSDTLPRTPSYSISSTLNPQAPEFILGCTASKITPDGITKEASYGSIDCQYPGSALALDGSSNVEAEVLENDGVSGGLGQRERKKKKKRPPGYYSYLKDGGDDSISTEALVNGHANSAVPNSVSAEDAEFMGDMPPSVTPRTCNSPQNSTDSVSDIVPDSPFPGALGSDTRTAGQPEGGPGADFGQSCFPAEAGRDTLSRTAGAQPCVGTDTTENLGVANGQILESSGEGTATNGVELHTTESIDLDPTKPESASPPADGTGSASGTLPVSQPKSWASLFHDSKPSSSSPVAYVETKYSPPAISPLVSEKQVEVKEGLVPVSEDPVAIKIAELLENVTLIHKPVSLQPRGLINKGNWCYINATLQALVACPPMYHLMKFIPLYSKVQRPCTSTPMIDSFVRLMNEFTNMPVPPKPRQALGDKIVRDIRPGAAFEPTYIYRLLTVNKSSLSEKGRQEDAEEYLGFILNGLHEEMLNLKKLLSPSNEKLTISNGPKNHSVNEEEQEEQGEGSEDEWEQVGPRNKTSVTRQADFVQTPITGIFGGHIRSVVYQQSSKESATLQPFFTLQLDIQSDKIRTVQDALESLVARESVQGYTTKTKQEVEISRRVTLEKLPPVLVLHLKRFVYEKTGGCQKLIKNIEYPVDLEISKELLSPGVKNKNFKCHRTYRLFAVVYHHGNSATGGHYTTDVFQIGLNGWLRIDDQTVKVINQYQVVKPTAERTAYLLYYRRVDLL

O=C(CCl)Nc1ccc(F)cc1F
inactive: OTUD6B -0.161 | OTUD7B -0.881 | PRPF8 -0.105 | PSMD7 -0.179 | UCHL3 0.078 | UCHL5 -0.242 | USP10 -0.129 | USP15 -0.34 | USP16 0.0073
active: UCHL1 -1.47
